Source: PubChem
KDM5B inh = Primary screen for KDM5B Histone Demethylases FDH-coupled qHTS. Lysine-specific demethylase 5B (Homo sapiens), Q9UGL1. KDM5B demethylase, FDH-coupled NADH fluorescence (FDH is formaldehyde dehydrogenase). Potency, µM (highest dose often 57.7 µM), most hits filed as inhibitors. 220,000 compounds, 2.6% hits. AID 1347165, 2019; active = well fitted inhibition curve with a large enough effect; note: nearly all actives have a fitted effect of over 70% in size
Target sequence (Q9UGL1 whole entry, looked up): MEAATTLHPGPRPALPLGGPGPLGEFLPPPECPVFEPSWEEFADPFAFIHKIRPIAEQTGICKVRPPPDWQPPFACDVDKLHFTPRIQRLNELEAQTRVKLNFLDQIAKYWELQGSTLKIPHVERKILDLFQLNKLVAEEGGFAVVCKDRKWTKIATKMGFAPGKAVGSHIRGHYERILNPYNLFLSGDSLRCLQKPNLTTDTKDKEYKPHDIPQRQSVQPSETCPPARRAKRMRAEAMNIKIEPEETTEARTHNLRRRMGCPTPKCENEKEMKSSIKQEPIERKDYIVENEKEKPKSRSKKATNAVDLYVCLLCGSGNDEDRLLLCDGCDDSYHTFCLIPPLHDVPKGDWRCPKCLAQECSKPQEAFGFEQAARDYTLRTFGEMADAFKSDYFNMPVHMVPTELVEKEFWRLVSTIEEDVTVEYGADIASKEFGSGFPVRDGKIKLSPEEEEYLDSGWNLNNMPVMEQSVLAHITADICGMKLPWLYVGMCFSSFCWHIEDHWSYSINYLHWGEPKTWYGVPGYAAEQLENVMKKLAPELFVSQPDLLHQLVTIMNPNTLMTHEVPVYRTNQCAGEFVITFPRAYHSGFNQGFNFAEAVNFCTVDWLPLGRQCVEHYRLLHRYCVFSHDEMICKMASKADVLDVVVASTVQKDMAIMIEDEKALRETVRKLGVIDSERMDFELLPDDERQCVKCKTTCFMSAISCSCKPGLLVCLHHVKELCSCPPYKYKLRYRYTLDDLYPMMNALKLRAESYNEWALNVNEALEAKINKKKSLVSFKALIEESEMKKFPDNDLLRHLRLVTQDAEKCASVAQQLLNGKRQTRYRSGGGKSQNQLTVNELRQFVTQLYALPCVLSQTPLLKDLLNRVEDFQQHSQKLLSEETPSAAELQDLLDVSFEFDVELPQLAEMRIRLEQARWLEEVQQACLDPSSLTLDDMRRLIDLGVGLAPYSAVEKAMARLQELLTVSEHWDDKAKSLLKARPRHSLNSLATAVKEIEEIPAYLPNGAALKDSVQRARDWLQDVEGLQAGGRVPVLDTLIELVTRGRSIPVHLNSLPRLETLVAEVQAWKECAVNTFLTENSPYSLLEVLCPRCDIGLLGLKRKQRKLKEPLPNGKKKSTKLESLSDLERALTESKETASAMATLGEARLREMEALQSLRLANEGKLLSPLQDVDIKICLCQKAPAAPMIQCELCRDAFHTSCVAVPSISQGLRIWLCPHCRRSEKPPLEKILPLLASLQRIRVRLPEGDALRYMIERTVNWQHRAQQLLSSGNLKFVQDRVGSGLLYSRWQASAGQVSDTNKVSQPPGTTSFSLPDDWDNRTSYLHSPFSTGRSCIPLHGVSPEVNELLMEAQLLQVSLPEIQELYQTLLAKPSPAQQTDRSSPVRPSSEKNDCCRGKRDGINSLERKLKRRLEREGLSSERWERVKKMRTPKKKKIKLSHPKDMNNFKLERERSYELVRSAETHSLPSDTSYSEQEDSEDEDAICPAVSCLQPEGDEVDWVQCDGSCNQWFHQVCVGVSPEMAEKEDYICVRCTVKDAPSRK
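qHTS format, multiple compound concentrations. Buffer 50 mM HEPES pH 7.5/0.01% Tween-20; 200 nM KDM5BΔAP final; 10 min compound preincubation; substrate-mix levels 12.5 µM peptide, 25 µM α-KG, 0.25 mM NAD⁺; 30 min RT; ΔRFU.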
Large screens that a line does not name were inactive. The entries come from a sample that favours hits as a whole.

C=CCNC(=O)c1cnn2cc(C)ccc12	KDM5B inh 39.8µM
CCOC(=O)COc1ccccc1/C=C(/C#N)c1nc2ccc(C)cc2[nH]1	none
CC(=O)Oc1cccc2cc(-c3nc(-c4ccc(Cl)cc4)no3)c(=O)oc12	none
CCOc1cc(CNc2nn[nH]n2)cc(Br)c1OCc1ccc(F)cc1	none
Cc1cc(C)c(C(=O)N[C@H](C2CCNCC2)C2CC(O)C2)c(C)c1 (stereo partly specified)	none
COc1cccc(CN2CCNC(=O)C2CC(=O)NCCCn2ccnc2)c1 (stereo unspecified)	none
CCOc1ccc(CN2CCN(c3cc(C)nc(NC)n3)CC2CCO)cc1 (stereo unspecified)	none
CCNC(=O)C(=O)NCC(c1ccco1)S(=O)(=O)c1ccc(Cl)cc1 (stereo unspecified)	none
O=C(c1cccc2[nH]ccc12)N1CC(Oc2cccc(-c3nc(-c4ccccc4)no3)c2)C1	KDM5B inh 25.1µM
C=CCn1c(N2CCN(Cc3ccc(Cl)c(Cl)c3)CC2)nc2c1c(=O)[nH]c(=O)n2C	none
CC(NC(=O)c1cc2n(n1)CC(c1ccc(Cl)cc1)OC2)c1ccc(F)cc1 (stereo unspecified)	none
CNC(=O)[C@@H]1CN(C(=O)c2cocn2)C[C@H]1COC	none
CCN(CC)c1nc2c(c(=O)[nH]c(=O)n2C)n1CC(O)COc1ccc(C)cc1 (stereo unspecified)	none
O=C(/C=C/c1ccc(-c2ccc(Cl)c(Cl)c2)o1)c1ccc(Cl)cc1	none
COc1cc(F)ccc1-c1ccc2c(n1)c(=O)ncn2Cc1ccccc1	KDM5B inh 35µM
CC(NC(=O)CC12CC3CC(CC(C3)C1)C2)c1ccccn1 (stereo unspecified)	none
Cc1ccc2nc(N3CCOCC3)nc(-c3ccccc3)c2c1	none
Cc1ccc(C(NC(=O)C2CCCCC2)c2cccnc2)cc1 (stereo unspecified)	none
CN(C)C(=O)c1ccc2c(c1)N(C)C(CC(=O)NCC(C)(C)O)CO2 (stereo unspecified)	none
Cc1cc(S(=O)(=O)N(Cc2ccncc2)C2CC2)ccc1Br	none
CC(CNC(=O)c1csc(-c2ccsc2)n1)c1ccccc1 (stereo unspecified)	none
CCOc1ccc(-c2cc3c(=O)n(CCNC(=O)c4ccc5c(c4)OCO5)ccn3n2)cc1	none
Cc1ccc(C(=O)C(NC(=O)c2ccco2)Nc2cccc(C)c2)cc1 (stereo unspecified)	none
CCn1cc(CN2CCC(c3[nH]ncc3-c3ccccc3C)CC2)cn1	none
Cc1ccc(C(=O)C(Sc2ncccn2)c2ccc(C)cc2)cc1 (stereo unspecified)	none
CCCCCn1nc(C(=O)Nc2ccccc2Cl)c2ccccc2c1=O	none
Cc1ccc2c(C(=O)NCc3ccc(C(F)(F)F)cc3)cc(NC(=O)C(C)C)cc2n1	KDM5B inh 15.8µM
COc1cc(NC(=O)CCc2ncc(-c3ccc(Cl)cc3)o2)cc(OC)c1	none
CCOc1ccccc1C(=O)N[C@@H]1CN(Cc2cccnc2)C[C@H]1CN(C)C	none
COc1ccc(-c2csc(NC(=O)c3nn(C(C)C)c(=O)c4ccccc34)n2)cc1	none
COc1ccc(C(=O)NC2CCN(C(=O)c3cc4c(=O)[nH]c(C)cn4n3)CC2)cc1F	none
Cc1cc(SCC(=O)Nc2ccc(Cl)cc2)nc2ccccc12	none
CN(C)C[C@@H]1CN(c2ncccn2)C[C@H]1NC(=O)c1ccccc1C(F)(F)F	KDM5B inh 22.4µM
CC(C)c1ccc(NC(=O)C2CC(=O)N(C(C)(C)C)C2)cc1 (stereo unspecified)	none
Fc1ccc(C(=Nc2ccccc2)c2ccc(F)cc2)cc1	none
CN(C)C[C@@H]1CN(c2ccncn2)C[C@H]1NC(=O)c1cccc2[nH]ccc12	none
CC(C)CCC(C)NC(=O)c1ccc(CNC(N)=O)cc1 (stereo unspecified)	none
COc1ccc2c(C)cc(SCC(=O)N3CCCCCC3)nc2c1	none
COCc1nnc(NC(=O)Cn2ccc3cc(OC)ccc32)s1	none
CCC(CC)NC(=O)c1cc(S(C)(=O)=O)ccc1C	none
Cn1ccc2c(C(=O)N[C@H](c3cccs3)C3CC(O)C3)cccc21 (stereo partly specified)	none
CCOC(=O)c1cnn(-c2cc(C)nc3c(-c4ccc(F)cc4)c(CC)nn23)c1N	none
COc1ccc(CN2C=C(C(=O)OCc3nc(-c4cccc(C)c4)no3)C(C)=NS2(=O)=O)cc1	none
Cc1ccc(-n2nc(C)c(=O)c(-c3ccccc3)c2NC(=O)c2ccco2)cc1C	none
COc1ccc(-c2cc(-c3ccc(F)cc3)cn3cncc23)cc1	KDM5B inh 5.6µM
Cn1nc(C(=O)Nc2ccc(-c3ccccc3)cc2)c2ccccc2c1=O	none
CC1CCCN(CCCn2c(=O)c3c(ncn3C)n(C)c2=O)C1 (stereo unspecified)	none
O=C(Nc1ccc(F)c(S(=O)(=O)N2CCOCC2)c1)c1ccccc1-c1ccccc1	none
Fc1cccc(-n2cc(CN3CCCC4(CCOC4)C3)cn2)c1 (stereo unspecified)	none
O=C(O)CCc1ccncc1	none
CCNC(=O)NC(=O)CN(C)c1ccccc1F	none
O=C(NC1CC1)c1c(-n2cnnn2)sc2c1CCCC2	none
O=C(COc1ccccc1Cl)NC1CCCN(c2ncccn2)C1 (stereo unspecified)	none
COc1cccc(CNC(=O)c2cc(C3CC3)nc3onc(C)c23)c1	none
OCCNc1nc(-c2ccsc2)nc2ccccc12	none
Cc1noc(-c2ccn3c(CNC(=O)CCC4CCCC4)nnc3c2)n1	KDM5B inh 22µM
